Compounds without any hit were thinned out: in the full panel of roughly 83,000, 20% have a hit.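 Compound tested at a single concentration for 48 hours in 96-well plates; a percent growth value below 10 was scored as active.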 Values without a mark were called inactive. Calls of active or inactive are those of the source.

Experimental findings from PubChem BioAssay (NCI) are described below.

For the test, the system named is CAKI-1 renal. As to the kind of experiment: NCI-60 one-dose screen, 48 h (100 = growth as untreated, 0 = no growth, -100 = all killed). The following applies: 10 µM unless noted. The procedure:
Growth inhibition of the CAKI-1 human tumor cell line is measured as a screen for anti-cancer activity. Cells are grown in 96 well plates and exposed to the test compound for 48 hours. Compounds are tested at a single concentration, which is 10^-5 M for most compounds. The reported endpoint is percent growth (GI% or GIPRCNT), where numbers from 0 - 100% represent growth inhibition, and numbers from -100% - 0 represent cell death. For example, a value of 40 represents 60% growth inhibition. A value of 0 means no net growth occurred over the course of the experiment. A value of -40 indicates 40% of cells at the beginning of the experiment died by the end of the experiment. A value of -100 means all cells are dead at the end of the experiment.
NCI-60 Human Tumor Cell Lines Screen was performed using the standard one-dose NCI protocol, which is described in more detail at https://dtp.cancer.gov/discovery_development/nci-60/default.htm.
Compounds with GIPRCNT values below 10 were considered active. Activity score was based on GIPRCNT using the following formula: […]
Score is 0 for GIPRCNT values of 100 or above, 50 for GIPRCNT values of 0, and 100 for GIPRCNT values of -100.
Consider `Cc1cc(C)cc(NC(=O)Cn2cc(COn3nnc4ccccc43)nn2)c1`, for which the growth was 97.4%.

As to `Cn1cc(-c2nnc(N)nc2-c2c[nH]c3ccc(Br)cc23)c2cc(Br)cnc21`, the growth was 33%.

Consider `COc1ccc(-c2ccnc(SCc3cc4cc(OC)ccc4[nH]c3=O)n2)cc1`, for which the growth was 38.8%.

As for `CC1(c2cc3cc(Cl)ccc3oc2=O)NC(=O)c2c(/C=C/C(=O)OC3CC4CCC3(C)C4(C)C)cccc2N1` (stereo not given), the growth is 59.6%.

In the case of `COc1ccc(NC(=O)c2sc3nc(C(C)C)ccc3c2N)cc1`, the growth is 80.7%.

Consider `COc1cc2c(c(OC)c1OC)C(=O)CC(c1cccc(NC(=O)c3cccc([N+](=O)[O-])c3)c1)O2` (stereo not given), for which the growth was 22.1%.

As to `CCS(=O)(=O)N1CCCC(C(=O)Nc2nc3ccc(NC(=O)c4ccc(F)c(OC)c4F)cc3s2)C1` (stereo not given), the growth was 57.6%.

On to `COc1ccc(-c2nc(SCC(C)C)nc(NCCc3c[nH]c4ccccc34)c2C#N)cc1`, for which the growth is 54.1%.

On to `COc1cc2oc(-c3cccc(NC(=O)[C@H](Cc4ccccc4)NC(=O)OC(C)(C)C)c3)cc(=O)c2c(OC)c1OC`, for which the growth was 31.7%.

Take `C#CCOc1ccc(/C=N/Nc2nc(-c3ccc(Cl)cc3)cs2)cc1OC`: the growth was 52.6%.

Regarding `CC(=O)OC[C@@]1(C)C2CC[C@]3(C)C(CC=C4C5CC(C)(C)CC[C@]5(C(=O)Nc5ccc(F)cc5)CC[C@]43C)[C@@]2(C)C[C@@H](OC(C)=O)[C@@H]1OC(C)=O` (stereo not given in full), the growth is 44.9%.

Regarding `Cc1ccc(S(=O)(=O)c2nc(S(=O)(=O)c3ccc(C)cc3)c(Cl)s2)cc1`, the growth is -75.8% (active).

For the compound `Cc1ccc(NCC(=O)Cn2cc(COc3ccc(C=Nc4cnc5ccccc5c4)cc3)nn2)cc1`, the growth was 97%.

As to `O=C(COc1ccc2c(c1)CCCC(=O)N2)NCc1ccccc1`, the growth was 92.7%.

With `O=C(NNc1nc2cc(F)ccc2n2c(CN3CCCCC3)ccc12)c1cnccn1`, the growth is -79.5% (active).

For the compound `COc1ccc(-c2nnc3ccc(N/N=C/c4ccc(O)cc4)nn23)cc1`, the growth is 21.5%.

Take `COc1cccc(-c2nc(Nc3ccc(S(N)(=O)=O)cc3)c3ccccc3n2)c1`: the growth was 25.2%.

In the case of `Cc1cc2c(cc1Cl)C(=O)/C(=C/c1ccccc1)O2`, the growth is -81.1% (active).

For the compound `O=C(O)Cn1c(O)c(/C=C2/C=c3cc4c(cc3=NC2=O)OCCO4)sc1=S`, the growth was 99.3%.

Regarding `Cc1cccc(NC(=O)CN2CCN(c3ncnc4c3cnn4-c3ccccc3)CC2)c1`, the growth was 82.9%.

With `COc1cc2c3c(n(CCCN4CCC[C@@H]4CO)c(=O)c2cc1OC)-c1cc2c(cc1C3=O)OCO2`, the growth is -94.6% (active).

On to `CNS(=O)(=O)c1ccc(Nc2ccc(C(F)(F)F)cc2)c(-c2cn(C)cn2)c1`, for which the growth was 60.8%.

Regarding `COc1c(F)ccc(C(=O)Nc2ccc3nc(NC(=O)C4CCCN(S(=O)(=O)c5ccc(Br)c(F)c5)C4)sc3c2)c1F` (stereo not given), the growth was 72.7%.

With `Cc1cccc(-c2nc(Nc3ccc(C)c(S(N)(=O)=O)c3)c3ccccc3n2)c1`, the growth is 24%.

On to `COc1cc(/C=C/C(=O)c2ccc(C)cc2)ccc1Oc1nc(Nc2ccc(F)cc2)nc(N(C)C)n1`, for which the growth was 35.6%.

For `Cc1ncsc1-c1ccc(CNC(=O)[C@@H]2C[C@@H](O)CN2C(=O)[C@@H](NC(=O)C2(F)CC2)C(C)(C)C)c(OCCOCCOCCOCCOc2nc(Nc3cc(S(C)(=O)=O)ccc3N[C@@H](c3cccc4c3OC(F)(F)O4)c3ncccc3Cl)nc(N3CCNCC3)n2)c1`, the growth is 101%.

Turning to `CC(C)CSc1nc(NCCc2c[nH]c3ccccc23)c(C#N)c(-c2ccc(Cl)cc2)n1`, the growth is 50.1%.

On to `COc1ccc(NC(=O)[C@@H](N)Cc2ccccc2)cc1C(=O)Nc1cccc(C2CC(=O)c3c(cc(OC)c(OC)c3OC)O2)c1` (stereo not given in full), for which the growth is 54.1%.

Consider `COc1cc2oc(-c3cccc(C(=O)Nc4ccc(Cl)cc4)c3)cc(=O)c2c(OCCNC(=O)[C@H](CCC(=O)OC(C)(C)C)NC(=O)OC(C)(C)C)c1OC`, for which the growth is 69.4%.

Take `COc1cc2nc(SCc3ccccc3)n(-c3ccc(Cl)cc3)c(=O)c2cc1OC`: the growth was -75.5% (active).

For `CCN(CC)c1ccc(/C=N/Nc2nc(-c3ccc(C)cc3)cs2)c(O)c1`, the growth is 78%.

As to `O=C(COc1ccc(NC(=O)Nc2ccc(Cl)cc2)cc1)N/N=C/c1ccccc1`, the growth was -89.6% (active).

Take `N/C(=N\N=C\c1ccc([N+](=O)[O-])cc1)c1c(N)nc(=S)[nH]c1-c1ccc(Cl)cc1Cl`: the growth was 78.9%.

As to `N#Cc1c(-c2ccc(Cl)cc2)nc2n[nH]c(-c3ccc(Cl)cc3)c2c1-c1cccs1`, the growth is 39%.

`CC(C)c1ccc2c(N)c(C(=O)Nc3cccc(C(F)(F)F)c3)sc2n1`: the growth is 74%.

For `C#CCOc1cc(N(CC)CC)ccc1C(C(=O)NC(C)(C)C)N(C(=O)C1CCc2cc(F)ccc2O1)c1cc(C)cc(C)c1` (stereo not given), the growth is 27.9%.

Consider `Cn1cc(-c2cc3nc(-c4c[nH]c5ccc(Cl)cc45)cc(N)n3n2)c2ccccc21`, for which the growth is -94.6% (active).

Consider `COc1c(F)ccc(C(=O)Nc2ccc3nc(NC(=O)C4CCCN(S(=O)(=O)c5cccc(Br)c5)C4)sc3c2)c1F` (stereo not given), for which the growth was 76.4%.

Take `Cc1c(C(=O)NNC(=O)Nc2ccc(Cl)cc2)nnn1-c1ccc(Br)cc1`: the growth was 83.9%.

In the case of `Cc1ccc(C(=O)CSc2nc3ccc(F)cc3c(=O)n2-c2ccc(Cl)cc2)cc1`, the growth was 10.1%.
